Activity calls are given as the source filed them.

Experiment [1] in a line: compound effects on lung adenocarcinoma cell viability – A549, calcein-AM fluorescence, 48 h, basal, profiling panel (AID 1162). Conditions: higher = more signal.
Experiment [2] is described as follows: compound effects on differentiated 3T3-L1 adipocyte viability – cell-based, 3T3-L1 adipocytes, calcein-AM fluorescence, 48 h, basal, profiling panel (AID 1163). To be noted: 3T3-L1 adipocytes viability, higher = more signal.
A short description of experiment [3]: compound effects on hepatocellular carcinoma cell viability – HepG2, calcein-AM fluorescence, 48 h, basal, profiling panel (AID 1164). Conditions: higher = more signal.
Experiment [4] in a line: compound effects on multiple myeloma cell viability – MM1S, calcein-AM fluorescence, 48 h, basal, profiling panel (AID 1165).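 Note: viability of MM1S multiple myeloma cells under basal unstimulated conditions.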 To be noted: higher = more signal.
Experiment [5] in a line: calcein-AM signal in unstimulated myeloma cells – cell-based, calcein-AM fluorescence, 48 h, PK04 Diversity Set, profiling panel (AID 1166).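 Note: cells grown under basal conditions without added stimulus.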 Conditions: RPMI8226 myeloma viability, higher = more signal.
The nature of experiment [6]: JC-1 mitochondrial signal, unstimulated HepG2 cells – cell-based, JC-1 fluorescence, 24 h, 100 nL compound, profiling panel (AID 1167). To be noted: HepG2 mitochondrial potential, higher = more signal.
Experiment [7] can be described thus: JC-1 mitochondrial signal, unstimulated adipocytes – cell-based, JC-1 fluorescence, 3T3-L1 adipocytes, 24 h, 100 nL compound, profiling panel (AID 1168). To be noted: JC-1 mitochondrial fluorescence, higher = more signal, called active from +8 up or from −8 down.
Experiment [8] in a line: JC-1 mitochondrial signal, unstimulated myeloma cells – cell-based, JC-1 fluorescence, RPMI8226, 24 h, 100 nL compound, profiling panel (AID 1169). Conditions: JC-1 mitochondrial potential fluorescence, higher = more signal.
The nature of experiment [9]: JC-1 mitochondrial signal, unstimulated MM1S myeloma – cell-based, JC-1 fluorescence, 24 h, 100 nL compound, profiling panel (AID 1170). To be noted: MM1S mitochondrial potential, higher = more signal.
Experiment [10] in a line: resazurin metabolic signal in A549 cells – cell-based, resazurin fluorescence, 24 h, PK04 Diversity Set, profiling panel (AID 1171). To be noted: A549 viability, higher = more signal, called active from +8 up or from −8 down. For orientation: The colour change of resazurin is a common sign of viable cells or microbes.
Note: test concentration not given here.

For the compound `CC(C)(C)OC(=O)CC[C@]12N=C(c3ccc(OCCCO)cc3)O[C@H]1c1ccccc1N(CCS(=O)(=O)c1ccccc1)C2=O`, the z-score in experiment [1] was 1.16; in experiment [2] it was 0.308; in experiment [3], 1.44; in [4], -1.52; in experiment [5] it was -0.568; in experiment [6], -0.784. The z-score was 1.45 (inactive) in [7], -1.09 in experiment [8], -0.719 in [9] and -1.71 (inactive) in experiment [10].

`C=CCOC(=O)[C@H]1[C@@H]2C(=O)O[C@@H](c3ccccc3)[C@@H](c3ccccc3)N2[C@@H](c2ccc(OCCOC(=O)[C@H]3C[C@H]4C(=O)N5CCC[C@H]5C(=O)N4[C@H]3c3ccc(O)cc3)cc2)[C@]12C(=O)Nc1ccc(I)cc12`: the z-score in experiment [1] was 0.321; in experiment [2], 1.47; in experiment [3] it was -0.167; in experiment [4], -0.484; in [5] it was -0.231; in experiment [6] it was -0.518. Further, the z-score in experiment [7] is -0.32 (inactive); in experiment [8] it was -0.00574; in experiment [9], -0.286; in experiment [10] it was -1.16 (inactive).

With `C=CCC(OC(C)=O)[C@@H]1[C@@H](N(Cc2ccc(-c3cccc(C(F)(F)F)c3)o2)C(=O)Cc2ccc(F)cc2)c2cc(OCCCO)ccc2N1C(=O)Cc1ccc(OC)cc1` (stereo not given in full), the z-score in [1] was 1.31; in experiment [2], 1.16; in [3], 0.892; in [4], -0.394; in [5] it was 0.274; in [6] it was 2.87. The z-score in [7] was 0.649 (inactive); in experiment [8] it was -0.386; in experiment [9], -0.195; in experiment [10], 0.555 (inactive).

`CC(C)(C)OC(=O)CC[C@@]1(C(=O)NCC(O)CO)N=C(c2ccc(OCCCO)cc2)O[C@@H]1c1ccccc1N=[N+]=[N-]` (stereo not given in full): the z-score in experiment [1] is 1.79; in [2], -0.309; in [3], 1.34; in [4], -0.312; in experiment [5], 0.0549; in experiment [6], 1.73. The z-score in experiment [7] is 2.9 (inactive); in experiment [8] it was 0.11; in experiment [9], -0.884; in experiment [10], 0.642 (inactive).

For the compound `O=C1O[C@@H](c2ccccc2)[C@@H](c2ccccc2)N2[C@@H](c3ccccc3OCCO)[C@]3(C(=O)Nc4ccc(C#CC5=CCCCC5)cc43)[C@@H](C(=O)Nc3nc4ccccc4s3)[C@H]12`, the z-score in [1] was -1.36; in experiment [2], 0.608; in experiment [3] it was -0.786; in experiment [4], -2.8; in experiment [5], -2.88; in experiment [6], -2.9. For the same compound, the z-score in experiment [7] was -0.353 (inactive); in [8], -1.05; in experiment [9] it was -1.42; in [10], -0.301 (inactive).

Turning to `COc1ccc(C(O)C2C=CC3C(=O)N(c4ccccc4)C(=O)C3N2Nc2ccc(C(C)C)cc2)cc1OCc1ccccc1` (stereo not given), the z-score is 0.997 in experiment [1]; -1.42 in experiment [2]; 0.915 in [3]; -0.737 in experiment [4]; -0.63 in experiment [5]; -0.318 in [6]. Also, the z-score was -0.116 (inactive) in experiment [7], -0.427 in experiment [8], -0.173 in experiment [9] and -0.193 (inactive) in experiment [10].

For `C[N+](C)(C)CCCC[C@@H]1NC(=O)[C@@H]2C[C@H](C(=O)NCCCCCN)[C@H](c3cccc(OCCO)c3)N2C1=O`, the z-score in [1] was 1.53; in experiment [2] it was 0.698; in experiment [3] it was 1.45; in [4], 0.423; in experiment [5], 0.16; in experiment [6], 1.03. Besides, the z-score in experiment [7] was -0.117 (inactive); in experiment [8], 0.0947; in [9], -0.198; in experiment [10], 0.0718 (inactive).

As for `COC(=O)[C@@]1(Cc2ccccc2)[C@H]2c3cc(C(=O)N(C)C)n(CCSCCO)c3C[C@H]2CN1C(=O)c1ccccc1`, the z-score was 0.571 in experiment [1]; -0.0167 in [2]; -0.0301 in [3]; -0.614 in experiment [4]; -0.933 in [5]; -1.37 in [6]. The z-score was -0.728 (inactive) in experiment [7], 0.354 in experiment [8], -0.229 in experiment [9] and 0.0392 (inactive) in experiment [10].

With `C=C/C=C/[C@H]1C(=C)CN([C@@H](Cc2ccccc2)C(=O)OC)[C@@H]1[C@H](O)Cc1ccccc1`, the z-score in [1] is -0.0859; in experiment [2], -0.178; in experiment [3], -0.0232; in experiment [4] it was -2.2; in experiment [5], -1.52; in experiment [6] it was -1.06. Further, the z-score in experiment [7] is -0.882 (inactive); in experiment [8], -0.317; in experiment [9], 0.165; in [10], -0.138 (inactive).

Take `O=C1O[C@H](c2ccccc2)[C@H](c2ccccc2)N2[C@H]1[C@@H](C(=O)O)[C@]1(C(=O)Nc3ccc(C#CC4=CCCCC4)cc31)[C@H]2c1ccccc1OCCO`: the z-score is -0.986 in experiment [1]; -1.21 in [2]; -4.28 in experiment [3]; -3.3 in experiment [4]; -4.21 in experiment [5]; -3.56 in experiment [6]. The z-score in [7] was 1.39 (inactive); in experiment [8], -0.935; in experiment [9], -1.68; in experiment [10], -1.84 (inactive).

In the case of `C=C(CCCC)C(=O)CC[C@@H](OC(=O)c1cccnc1)c1ccc(CO)o1`, the z-score in experiment [1] was 0.274; in experiment [2], 0.149; in experiment [3] it was 0.909; in experiment [4], -0.238; in [5] it was -0.156; in [6], -1.35. Moreover, the z-score in [7] is -0.123 (inactive); in [8], 0.736; in experiment [9] it was -0.0347; in experiment [10], -0.192 (inactive).

Regarding `COC(=O)[C@@]1(Cc2ccc(F)cc2)[C@H]2c3cc(C(=O)N4CCCC4)n(Cc4cc(C)n(C)n4)c3C[C@H]2CN1C(=O)c1ccccc1`, the z-score in experiment [1] was -0.553; in [2], -0.0099; in experiment [3] it was 0.499; in [4] it was -0.391; in experiment [5], -0.382; in [6] it was 2.16. The z-score in [7] is -1.13 (inactive); in experiment [8], -0.0438; in [9], -0.461; in experiment [10] it was -0.156 (inactive).

`COCCCNC(=O)[C@@]1(Cc2ccccc2)N=C(c2ccc(OCCCO)cc2)O[C@H]1c1ccccc1`: the z-score in experiment [1] is -0.736; in experiment [2], -0.493; in [3], -0.104; in [4], -1.03; in [5] it was -0.856; in [6] it was 0.00935. Moreover, the z-score in experiment [7] is 0.425 (inactive); in [8] it was -1.11; in [9] it was -0.314; in [10] it was 1.57 (inactive).

With `CN1C(=O)C2C=CC(C(O)c3ccc(I)cc3)N(N3CCCCC3)C2C1=O` (stereo not given), the z-score in [1] was -0.481; in [2], -0.111; in [3], -0.619; in experiment [4] it was -3.7; in experiment [5], -0.955; in [6], -0.62. The z-score in experiment [7] was -0.435 (inactive); in [8] it was -0.484; in experiment [9], -0.624; in experiment [10], -0.799 (inactive).

`CCOC(=O)C[C@H]1[C@H](OC(=O)c2cc3ccccc3oc2=O)[C@@H](NC(=O)C2CCCCC2)c2cc(OCCCO)ccc2N1C(=O)c1ccccc1`: the z-score in experiment [1] is -0.11; in experiment [2] it was 3.15; in experiment [3] it was 0.914; in [4], 0.172; in experiment [5] it was -0.594; in experiment [6] it was 1.36. Further, the z-score in experiment [7] was -0.186 (inactive); in experiment [8], -0.848; in experiment [9], 0.739; in [10], -0.713 (inactive).

Values taken from PubChem BioAssay.
